Among the data in PubChem BioAssay (NCI) are growth inhibition values, retold here.

Assay [1] is described as follows: NCI Yeast Anticancer Drug Screen. Data for the rad50 strain (AID 155).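 Note: 0% = growth of vehicle-only cultures of the same strain.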 Particulars: S. cerevisiae rad50 strain growth inhibition; at 50.0 µM; stronger effect = higher value. The procedure, abridged:
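Cells are treated with compound, grown, and their growth is then scored against vehicle-only cultures of the same repair-deficient yeast strain.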

Assay [2] is described as follows: NCI Yeast Anticancer Drug Screen. Data for the mec2-1 strain (AID 157). Particulars: S. cerevisiae mec2-1 strain, at 50.0 µM, stronger effect = higher value. Summed up: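 Yeast mec2-1 mutant treated with compound. Readout: growth inhibition vs vehicle controls.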
Assay [3] is described as follows: NCI Yeast Anticancer Drug Screen. Data for the sgs1 mgt1 strain (AID 161).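 Note: 0% = growth of cultures given vehicle only.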 Particulars: S. cerevisiae sgs1 mgt1 strain, at 50.0 µM, stronger effect = higher value. The procedure, abridged: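 Mutant yeast exposed to compound; growth scored against vehicle-only wells.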
Assay [4] in a line: NCI Yeast Anticancer Drug Screen. Data for the cln2 rad14 strain (AID 165).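 Note: 0% = growth equal to vehicle treated cultures.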 To be noted: S. cerevisiae cln2 rad14 strain, at 50.0 µM, stronger effect = higher value. Summed up:
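cln2 rad14 yeast strain; compound exposure; growth inhibition read vs vehicle controls.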

Assay [5] can be described thus: NCI Yeast Anticancer Drug Screen. Data for the bub3 strain (AID 167). Particulars: S. cerevisiae bub3 mutant strain, at 50.0 µM, stronger effect = higher value. The procedure, abridged:
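Part of a panel of yeast mutants defective in DNA damage repair or cell cycle regulation. Each strain is grown with compound, and inhibition is calculated relative to solvent-treated cultures.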

Assay [6] can be described thus: NCI Yeast Anticancer Drug Screen. Data for the mlh1 rad18 strain (AID 175). To be noted: S. cerevisiae mlh1 rad18 strain growth inhibition; at 50.0 µM; stronger effect = higher value. Summed up:
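Yeast w/ defined DNA-repair lesions; compound exposure; growth vs vehicle controls → % inhibition.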

Values joined by “and” are separate entries in the source; they are usually repeats but may differ in a detail not shown here. Equal values may be shown once. The panel holds about 79,000 compounds, 15% with a hit somewhere; the sample as a whole holds those more often. Values without a mark were called inactive. Active and inactive are the calls of the source. Cut-off read from the data, not from the text of the source: active = growth inhibition above about 70%; inactive = the rest.

`O=C1CCN2CCCC1C2` (configuration not stated): the growth inhibition in assay [1] was -18.9%; in assay [2], -21.3%; in assay [3] it was -18.8%; in assay [4] it was -4.15%; in assay [5], -16.6%; in assay [6], -43.8%.

In the case of `Oc1ccc2ccccc2c1N=Nc1ccccc1`, the growth inhibition in assay [1] was -10.8% and 10.3%; in assay [2], -6.5% and -18.8%; in assay [3] it was -12.6% and -7.95%; in assay [4], -21.9% and -9.7%; in assay [5] it was 0.9% and -18.4%; in assay [6], 3.1% and 2.3%.

Consider `CCC[CH2][Sn]([CH2]CCN(C)C)([CH2]CCN(C)C)[CH2]CCN(C)C`, for which the growth inhibition was 38.5% in assay [1]; 8.4% in assay [2]; 12.8% in assay [3]; 15.2% in assay [4]; -1.95% in assay [5]; 28.2% in assay [6].

In the case of `C[CH2][Sn]([CH2]C)([n]1c(C)nc2ccccc21)[n]1c(C)nc2ccccc21`, the growth inhibition in assay [1] is -11.8%; in assay [2], 2.95%; in assay [3] it was -19.3%; in assay [4], 0.3%; in assay [5] it was 10.3%; in assay [6], -12.8%.

As to `COc1cc(N=Nc2cccc(C(=O)O)c2)ccc1N(CCCl)CCCl`, the growth inhibition in assay [1] is -12.4%; in assay [2] it was -16.4%; in assay [3], -30.9%; in assay [4] it was 17.7%; in assay [5], -3.3%; in assay [6] it was -23.3%.

Regarding `CC(=O)c1ccc([As](=O)(O)O)cc1`, the growth inhibition in assay [1] was -10.3%; in assay [2], -20.4%; in assay [3], -13.4%; in assay [4], -21.4%; in assay [5], -29.1%; in assay [6] it was -30.8%.

In the case of `COc1cc(C(CC(C)=O)c2cc3c(cc2OC(C)=O)OCO3)cc(OC)c1OC` (configuration not stated) (tested in a mixture with another compound), the growth inhibition in assay [1] is 5.1%; in assay [2], 8.6%; in assay [3] it was 17.2%; in assay [4], 2.45%; in assay [5], 5.15%; in assay [6], 23.8%.

As for `O=C1/C(=C\c2ccccc2)N2CCC1CC2`, the growth inhibition in assay [1] was 4.2%; in assay [2], -18.1%; in assay [3], -1.65%; in assay [4], -70.6%; in assay [5], -18.1%; in assay [6], -20.6%.

Take `COc1ccc(CC(N)c2ccccc2)cc1OC` (configuration not stated): the growth inhibition in assay [1] is -15.3%; in assay [2] it was 23.9%; in assay [3], -8.85%; in assay [4], -21.1%; in assay [5], -1.55%; in assay [6], -29.1%.

Turning to `CCOP(=O)(OCC)/C(C#N)=C/c1cc(O)ccc1O`, the growth inhibition was -34.2% in assay [1]; -35.1% in assay [2]; -51.9% in assay [3]; -10.2% in assay [4]; -47.9% in assay [5]; -45.8% in assay [6].

For `CCCC(=O)O.[Ni]`, the growth inhibition in assay [1] is 8.1%; in assay [2], -4.05%; in assay [3], -6%; in assay [4], -39.9%; in assay [5], -20.2%; in assay [6], -2.7%.

As for `Cn1c(O)c(C=N)c(=O)n(C)c1=O`, the growth inhibition in assay [1] was 15.1%; in assay [2], 5.4%; in assay [3], -2.6%; in assay [4] it was 7.45%; in assay [5] it was 0.8%; in assay [6], 4.7%.

As for `CCCCCCOC(=O)c1ccccc1C(=O)OCCCCCC`, the growth inhibition in assay [1] was -13.2%; in assay [2], -1.75%; in assay [3] it was -27.9%; in assay [4], -12.5%; in assay [5], -45.2%; in assay [6] it was -2.8%.

`CC(Cl)(Cl)[N+](=O)[O-]`: the growth inhibition in assay [1] was 33.7%; in assay [2], -22.5%; in assay [3], -8.05%; in assay [4], -60.1%; in assay [5], -10.2%; in assay [6] it was 21.1%.

Consider `O=Cc1ccccc1O`, for which the growth inhibition is 28.8% in assay [1]; -2.25% in assay [2]; 12.4% in assay [3]; -10.4% in assay [4]; -6.05% in assay [5]; 5.6% in assay [6].

For the compound `CC(=O)OC1[C@H](n2ccnc2)C[C@H]2[C@@H]3CC=C4CC(N5CCCC5)CC[C@]4(C)[C@H]3CC[C@]12C` (some centres not stated), the growth inhibition in assay [1] was 2.1%; in assay [2] it was -9.1%; in assay [3] it was -29.9%; in assay [4] it was 7.05%; in assay [5], -48.8%; in assay [6] it was -55.4%.

For `COP1(=O)OCC(C)(C)CO1`, the growth inhibition was 16.4% in assay [1]; -2.05% in assay [2]; 12.7% in assay [3]; 13.9% in assay [4]; -1.55% in assay [5]; 35.8% in assay [6].

Regarding `C1CC2CCC(N3CCCC3)C(C1)C21OCCO1` (configuration not stated), the growth inhibition is 11.3% in assay [1]; 9.75% in assay [2]; 5.05% in assay [3]; -3.2% in assay [4]; 6.45% in assay [5]; -8.9% in assay [6].

With `CC(=O)O.CC(=O)O.[Co+2].[NH-]C(CCC(N)=O)C(=O)O.[NH-]C(CCC(N)=O)C(=O)O` (configuration not stated), the growth inhibition in assay [1] was 15.2%; in assay [2], 13.4%; in assay [3], 34.2%; in assay [4] it was -4%; in assay [5], 22.3%; in assay [6] it was 19.9%.

`COc1cc([C@@H]2c3cc4c(c(O)c3C[C@H]3COC(=O)[C@@H]32)OCO4)cc(OC)c1O`: the growth inhibition was 17.8% in assay [1]; -13.9% in assay [2]; 14.2% in assay [3]; 9.4% in assay [4]; 7.2% in assay [5]; -14.7% in assay [6].

Take `N[C@H]1C2C3CC4C5CC(C42)C1(c1ccccc1)C53` (some centres not stated): the growth inhibition in assay [1] is -20.4%; in assay [2], -5.25%; in assay [3], -0.05%; in assay [4], -5.2%; in assay [5], -12%; in assay [6], -6%.

For `CNC(=O)c1cc(N(CCCl)CCCl)c([N+](=O)[O-])cc1[N+](=O)[O-]`, the growth inhibition in assay [1] is -3.15%; in assay [2], -17.5%; in assay [3], -6.05%; in assay [4] it was 10%; in assay [5], -3.15%; in assay [6], 19.4%.

For `Cc1cccc(-n2c(C)nc3ccccc3c2=O)c1C`, the growth inhibition in assay [1] was -15.2%; in assay [2], -1.1%; in assay [3], -3.35%; in assay [4] it was -2.6%; in assay [5] it was -0.6%; in assay [6], -13.1%.

Regarding `CC1C2Cc3ccc(O)cc3C1(C)CCN2CCC(=O)c1ccccc1` (configuration not stated), the growth inhibition in assay [1] is -8.85%; in assay [2], 1.4%; in assay [3], -7.3%; in assay [4] it was 18.2%; in assay [5], 5.6%; in assay [6], 9.55%.

Consider `CC1(C)OC2(C)CCC1C(O)C2N1CCCCC1` (configuration not stated), for which the growth inhibition is -29.6% in assay [1]; -4.15% in assay [2]; -13.4% in assay [3]; 0.75% in assay [4]; -1% in assay [5]; -8.6% in assay [6].

Take `COC(=O)[C@H]1[C@@H](O)[C@@]2(O)c3c(OC)cc(OC)cc3O[C@@]2(c2ccc3c(c2)OCO3)[C@@H]1c1ccccc1`: the growth inhibition was 89% (active) in assay [1]; 92.5% (active) in assay [2]; 91% (active) in assay [3]; 90.2% (active) in assay [4]; 88.2% (active) in assay [5]; 92.2% (active) in assay [6].

For `COC(=O)C1(C(=O)OC)ON1C(C)(C)C` (configuration not stated), the growth inhibition in assay [1] is -48.5%; in assay [2], -17.6%; in assay [3], -17.6%; in assay [4], -57.8%; in assay [5], -5%; in assay [6], -11.6%.
